From PubChem
Compounds with a hit are over-represented: about 18% of the library has one in this group of screens.
IL-1B inflam inh: inhibitors of inflammasome signaling (IL-1 beta secretion); THP-1 LPS/ATP IL-1B secretion, AlphaLISA, 16 h; hits give low values; activity change, % at 57.5 µM; 360,000 compounds, 4.7% hits; AID 743279; in the data active = activity change below about -50%; inconclusive = mostly about -30% to -49%
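Secreted IL-1B measured by AlphaLISA bead assay after 16 h compound exposure of THP-1 cells; compounds (final up to 57.5 uM) added 1 h before LPS (250 ng/mL) and ATP (1.25 mM) stimulation; lower signal means less secretion.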
RORg inh: blocks mouse ROR gamma transcriptional activity. P51450. Drosophila S2 Gal4-RORgamma UAS-luciferase reporter, 20 h. Potency, µM (series often up to 53.6 µM), for inactives: at the highest dose activity change, negative = inhibition, hits mostly inhibitors. 310,000 compounds, 5.4% hits; note: potency is the fitted concentration of half-maximal effect; nearly all actives have a fitted effect of over 60% in size
Target sequence (P51450 whole entry, looked up, the tested form may be a part): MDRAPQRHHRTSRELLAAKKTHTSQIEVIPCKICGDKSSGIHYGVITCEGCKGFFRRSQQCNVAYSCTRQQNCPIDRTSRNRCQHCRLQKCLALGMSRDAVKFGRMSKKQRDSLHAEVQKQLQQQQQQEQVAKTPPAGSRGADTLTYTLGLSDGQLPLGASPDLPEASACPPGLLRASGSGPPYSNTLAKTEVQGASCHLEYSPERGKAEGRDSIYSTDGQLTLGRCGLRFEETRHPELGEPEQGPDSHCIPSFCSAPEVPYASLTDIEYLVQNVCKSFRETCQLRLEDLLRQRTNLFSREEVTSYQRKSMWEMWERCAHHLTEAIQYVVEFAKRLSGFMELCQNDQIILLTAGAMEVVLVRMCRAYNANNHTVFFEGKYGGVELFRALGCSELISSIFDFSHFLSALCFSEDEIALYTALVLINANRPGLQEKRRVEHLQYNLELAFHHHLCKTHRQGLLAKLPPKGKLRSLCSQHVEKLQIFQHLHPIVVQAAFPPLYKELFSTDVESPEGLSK
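Luminescence from a UAS-regulated Photinus luciferase reporter in stably transfected Drosophila Schneider cells is measured; decreased signal marks ROR gamma inhibition. Fusion expression is induced by 700 uM copper sulfate for 20 hr.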
DT40 TDP1 no CPT: qHTS for Inhibitors of human tyrosyl-DNA phosphodiesterase 1 (TDP1): qHTS in cells in absence of CPT; Potency, µM (titrated, usually from 46.2 µM), without a hit: at the top dose activity change, negative = growth inhibition, most hits filed as inhibitors; DT40 Tdp1-/- hTDP1 cells, no CPT, ATP luminescence, 48 h; 420,000 compounds, 15% hits; AID 686978, 2013; note: potency is the fitted concentration of half-maximal effect; nearly all actives have a fitted effect of over 55% in size
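Compound effects on proliferation are scored in DT40 Tdp1-/-;hTDP1 cells in the absence of CPT. ATP levels (CellTiter-Glo luminescence) are recorded after a ≥48 hr, 37 °C incubation.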
VP16 counter: Gal4-VP16 reporter inhibition counter-screen. Potency, µM (top dose mostly 53.6 µM), for inactives: at the top dose activity, negative = inhibition, hits mostly inhibitors. Drosophila S2 Gal4-VP16 UAS-luciferase, luminescence, 20 h. 310,000 compounds, 3.5% hits. AID 2546;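 note: Gal4-VP16 expression switched on by copper sulfate through the metallothionein promoter; potency is the fitted concentration of half-maximal effect; nearly all actives have a fitted effect of over 50% in size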
TDP1 cell CPT: DT40-hTDP1 cell growth loss with CPT; chicken DT40 Tdp1-/-;hTDP1 cells + 20 nM CPT, ATP luminescence, 48 h; Potency, µM (doses to about 46.2 µM), without a hit: top-dose activity change, negative = growth inhibition, actives largely listed as inhibitors; 420,000 compounds, 12% hits; AID 686979; note: potency is the fitted concentration of half-maximal effect; nearly all actives have a fitted effect of over 55% in size
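Chicken DT40 Tdp1-/- cells stably complemented with human TDP1 were seeded at 400 cells/well in medium containing 20 nM camptothecin, exposed to pin-transferred compounds, and grown at 37 °C for at least 48 hr. Viability was read as ATP luminescence.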
LDHA inh: LDHA (human) enzyme inhibition; purified LDHA, NADH/diaphorase-resazurin fluorescence; hits give low values; activity change, % (values are at about 110 or 230 µM); 480,000 compounds, 0.15% hits; AID 1347041; in the data active = activity change below about -30%; inconclusive = mostly about -25% to -30%;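 note: plate controls were DMSO wells for no effect and wells without enzyme for full effect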
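LDH5 2 nM; NADH 0.06 mM, pyruvate 0.2 mM; 200 mM Tris pH 7.4, EDTA, Tween-20; 5 min RT. Detection: diaphorase 0.133 mg/mL + resazurin 37 µM, fluorescence ex540/em590 at 0 and 20 min; normalized to enzyme-free and DMSO wells.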
Active calls of the source: *; ? = inconclusive; . = not tested or not shown; ! = not active in a repeat; [ ] = remark or other dose. Unless noted, calls come from the whole dose curve; as a rule, active = well fitted curve in the direction sought with a large enough effect; inconclusive = small, poorly fitted or top-dose-only effect, or another doubt; inactive = no such curve, though single readings can be large; an effect the other way counts as inactive or inconclusive. Unless noted, % is set by controls: 0 for no effect and ±100 for the full control effect.

SMILES | IL-1B inflam inh | RORg inh | DT40 TDP1 no CPT | VP16 counter | TDP1 cell CPT | LDHA inh
O=C(COc1ccc2ccc(=O)oc2c1)NC(=O)NC12CC3CC(CC(C3)C1)C2 | . | . | . | . | . | -7
O=C(CSc1cccc[n+]1[O-])Nc1cccc2ccccc12 | . | . | . | . | . | 10
CC(C)(C)S(=O)N1Cc2cc(C(=O)N3CCc4ccccc4C3)nc(-c3cccc(-c4cccnc4)c3)c2[C@@H]1CCO (stereo partly specified) | -20 | . | 21µM* | . | ? | 3
C(=C\c1ccccc1)/C1=NO[C@@H]2[C@H]3CC[C@H](C3)[C@H]12 | . | . | . | . | . | 1
O=C(CCCN1C(=O)/C(=C/c2cccs2)SC1=S)NNC(=O)c1ccccc1O | 0 | -34%[10 µM] | 16µM* | ? | 21µM* | -6
Cn1c(=O)c2c(nc(N3CCCCCC3)n2Cc2cccc3ccccc23)n(C)c1=O | 11 | 3% | 26µM* | -9% | ? | -2
CC1CN(CCOc2cccc(Oc3ccccc3)c2)CC(C)O1 (stereo unspecified) | 16 | 25%[1.91 µM] | ? | -8% | ? | -15
Cc1cccc(C)c1-n1nnnc1C(C)(C)Nc1ccc2c(c1)OCCO2 | . | . | . | . | . | 11
COc1ccc(C)cc1NC(=O)CC1COc2ccccc2O1 (stereo unspecified) | 40 | 30% | -18% | 0% | 3% | 0
Cc1cccc(N2C(=O)C3C4C=CC(C4)C3C2=O)c1 (stereo unspecified) | 12 | 23% | -16% | 2% | -7% | 1
CNC(=O)NC(=O)CCN1CCOC(c2cccc(Br)c2)C1 (stereo unspecified) | . | . | . | . | . | 0
CC1CN(Cc2cccn2-c2cccnc2)Cc2cc(Cl)ccc2O1 (stereo unspecified) | . | . | 18µM* | . | -18%[9.04 µM] | .
CCc1cc(=O)oc2cc(OC(C)C(=O)N(C(C)C)C(C)C)ccc12 (stereo unspecified) | . | . | . | . | . | 0
Cn1nc(C(=O)OCC(=O)c2ccc(OC(F)F)cc2)c2ccccc2c1=O | . | . | . | . | . | 1
Cc1c(-n2c(SCC(C)C)nc3ccccc3c2=O)c(=O)n(-c2ccccc2)n1C | -13 | 34% | ? | -12%[10 µM] | ? | -3
CC(C)N(C(=O)Cn1c(C2CC(=O)N(Cc3ccc(F)cc3)C2)nc2ccccc21)c1ccccc1 (stereo unspecified) | . | . | . | . | . | 5
Cn1nccc1-c1cc(Cl)cc(Cl)c1O | . | ? | -29% | 32µM* | -21% | 1
COc1ccc(C2=Nc3ccccc3NC(=O)C2N(CCc2cc(OC)cc(OC)c2)C(C)=O)cc1 (stereo unspecified) | ? | . | ? | . | 23µM* | 2
O=S1(=O)CCN(c2ccccc2CC(c2c[nH]c3ccccc23)c2c[nH]c3ccccc23)CC1 | -11 | . | 13µM* | . | 8.2µM* | 0
COc1cccc(C(C(=O)NC2CCCCC2)N(C(=O)Cc2cccs2)c2ccc(-n3cnnn3)c(OC)c2)c1 (stereo unspecified) | -13 | 8% | ? | 4% | ? | -9
Cc1ccc(-c2nnn(CC(O)COc3ccc(C)cc3C)n2)cc1 (stereo unspecified) | . | . | . | . | . | -1
Fc1ccc(NC(=S)Nc2cccc3ccccc23)cc1 | 6 | ? | ? | ? | -14% | 1
CC(C)Oc1ccc(/C=N/NC(=O)C2CCCN2S(=O)(=O)c2ccc(Cl)cc2)cc1 (stereo unspecified) | -1 | 34% | 21µM* | -17% | ? | -2
CC(Sc1nc(-c2cccs2)nc2ccccc12)C(=O)NCc1ccco1 (stereo unspecified) | . | . | . | . | . | 0
O=[N+]([O-])c1cc(-c2csc(NC(CO)c3nc4ccccc4n3CCOCCO)n2)ccc1Cl (stereo unspecified) | 0 | . | 18µM* | . | ? | 3
SMILES | IL-1B inflam inh | RORg inh | DT40 TDP1 no CPT | VP16 counter | TDP1 cell CPT | LDHA inh
COCCCNC(=O)c1cccc2c(-c3ccc(OC)cc3C)coc12 | -6 | . | ? | . | 18µM* | 1
COc1ccc2c(c1)cc(C(=O)NCc1ccccc1)n2C | . | . | . | . | . | -5
COc1ccccc1N1CCN(C(=O)COc2ccc(C)cc2Br)CC1 | -16 | -8% | ? | 2% | -16% | -3
COc1ccc(C(=O)Nc2ccc(OCC(F)(F)C(F)F)c(C(F)(F)F)c2)cc1OC | -23 | ? | 11µM* | -11% | 11µM* | 1
CCOc1ccccc1C(=O)N1CCc2cc(OC)c(OC)cc2C1COc1ccc(OC)cc1 (stereo unspecified) | . | . | 21µM* | . | ? | 0
CC(C)CC(NC(=O)Cn1c(=O)c2c(ncn2C)n(C)c1=O)c1ccccc1 (stereo unspecified) | . | . | . | . | . | 3
C/C(=N/O)c1ccc2c(c1)OCCOCCOc1cc(/C(C)=N/O)ccc1OCCOCCO2 | -19 | 41% | 16µM* | ? | ? | -6
O=C(NCCCO)c1nc(Cc2c[nH]c3ccccc23)no1 | . | . | . | . | . | -6
O=c1c2c3nc4ccccc4nc3n(/N=C/c3ccccn3)c2ncn1-c1ccccc1 | ? | 2% | ? | -7% | 2.6µM* | 2
COc1cccc(-c2nnc3n(Cc4ccc(C)cc4)c(=O)c4ccccc4n23)c1O | . | . | 26µM* | . | ? | -2
CC1(C(=O)Nc2cccc3cccnc23)CCN1Cc1cccc2c1OCO2 (stereo unspecified) | -23 | . | 15µM* | . | ? | -2
O=C1c2ccccc2S(=O)(=O)N1Cc1nc(-c2ccc(Cl)c(Cl)c2)cs1 | . | . | . | . | . | 4
COc1ccccc1Cc1nc2ccccc2nc1SCC(=O)Nc1cc(Cl)ccc1OC | . | . | ? | . | ? | -3
O=C(NC1CCCCCCC1)c1cc(-c2ccc(Cl)c(Cl)c2)nc2ccccc12 | . | . | . | . | . | 3
COc1cccc(N2CC(C(=O)NCCNC(=O)c3cn(C)c4ccccc34)CC2=O)c1 (stereo unspecified) | . | . | . | . | . | 2
CCC(C)Sc1oc(-c2ccco2)nc1S(=O)(=O)c1ccc(Cl)cc1 (stereo unspecified) | . | . | ? | . | 18µM* | 2
O=C(NC1CCCCC1)C(c1ccncc1)n1c(=O)c(-c2ccccc2)nc2ccccc21 (stereo unspecified) | 3 | . | -25% | . | -17% | 2
COc1ccc(NC(=O)C2(C)CCN2CC2CCCCC2)cc1OC (stereo unspecified) | -12 | . | 15µM* | . | ? | 3
COc1cc(N2Cc3ccccc3C2)ccc1C=O | 13 | 0.35µM* | ? | 0.4µM* | 19% | -11
Cn1c(=O)c(C(=O)NNC(=O)c2ccccc2Br)c(O)c2ccccc21 | -7 | 20µM* | ? | ? | ? | 8
Cc1nn(-c2nc3c(c(=O)n(CC(N)=O)c(=O)n3C)n2Cc2ccccc2)c(C)c1C | . | . | . | . | . | -33*
CCOc1ccc(/C=C/C(O)=C2/C(=O)N(C)C3(C)CC2c2ccccc2O3)cc1OC (stereo unspecified) | -101* | ? | 8.2µM* | 5%[10 µM] | 5.8µM* | -7
